The source of these data is PubChem BioAssay.

Each structure is given as a SMILES string. For some assays here: Entries with a potency or affinity are not part of this list. The list shows a part of the results. Calls of active or inactive are those of the source.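 Rule for the calls, unless noted: active = calcium signal rise above buffer-control mean plus 5 SD in both duplicates, and also a hit in the primary screen; inactive = the rest.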

The target in assay [1] is Inward rectifier potassium channel 2 (Mus musculus) (UniProt P35561). The assay is described as follows: inhibition of Kir2.1 inward rectifier potassium flux – cell-based, FluxOR thallium flux, duplicate, confirmation (AID 2032;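 active = Primary-screen hit whose thallium flux fell at least 3 control SD below untreated wells in both duplicates, with normal baseline fluorescence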;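 note: 0% = blank wells without stimulus and 100% = stimulated no-compound controls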). The following applies: Kir2.1-expressing cells, FluxOR thallium flux fluorescence, at 10 µM; hits give low values.
Inward rectifier potassium channel 2 (Mus musculus), sequence (P35561 whole entry, looked up): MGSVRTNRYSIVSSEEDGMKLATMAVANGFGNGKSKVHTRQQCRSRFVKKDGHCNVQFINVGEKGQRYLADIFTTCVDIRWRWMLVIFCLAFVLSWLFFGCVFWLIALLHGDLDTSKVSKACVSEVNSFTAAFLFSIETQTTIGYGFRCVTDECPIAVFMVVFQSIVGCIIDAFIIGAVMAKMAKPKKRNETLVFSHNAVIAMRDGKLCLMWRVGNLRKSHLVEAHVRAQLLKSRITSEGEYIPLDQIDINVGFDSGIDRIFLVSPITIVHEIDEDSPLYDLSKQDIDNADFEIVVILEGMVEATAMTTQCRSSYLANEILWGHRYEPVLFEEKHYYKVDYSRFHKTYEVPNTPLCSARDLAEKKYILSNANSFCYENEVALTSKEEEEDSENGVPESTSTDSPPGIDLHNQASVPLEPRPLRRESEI
Assay [2] can be described thus: parental HEK293 cell activity, no Kir2.1 – FluxOR thallium flux, duplicate, single concentration, counter-screen for Kir2.1 inhibitor project, confirmation (AID 2105;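 active = dye signal at least 3 control SD above or below untreated wells in both duplicates, raw fluorescence within 3, either direction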;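 for FluxOR signal as % of negative control (100 = no effect): percent is based on the flux ratio of peak minus minimum fluorescence over baseline F0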). The following applies: parental HEK293 cells, FluxOR thallium flux fluorescence, at 10 µM; 0% = unstimulated blank wells. (A counterscreen serves to expose hits that act by an unwanted route or on another target.)

Assay [3] relates to TRPC4 beta (transient receptor potential cation channel C4), mouse. The assay is described as follows: TRPC4 cation channel opening, retest – cell-based, Fluo4 calcium, HEK293 TRPC4beta/mu-opioid, duplicates, 10 µM, confirmation (AID 2426;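 active = fluorescence ratio normalized to control raised more than 50% in primary screen plus both repeat runs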). Conditions: Fluo4 calcium fluorescence, at 10 µM; hits give high values.
Assay [4] relates to transient receptor potential cation channel C4 beta (TRPC4), mouse. The assay is described as follows: TRPC4 cation channel opening, second retest – cell-based, second round, Fluo4, HEK293 TRPC4beta/mu-opioid, 1 µM, confirmation (AID 2461;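 active = primary screen active and over 50% activation in each of two duplicate runs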). The following applies: Fluo4 calcium fluorescence, at 1 µM; hits give high values.
The subject of assay [5] is TRPC4 (transient receptor potential cation channel C4 beta), mouse. As to the kind of experiment: potentiation of DAMGO EC20 TRPC4 response – cell-based, second round, Fluo-4, HEK293 TRPC4beta/mu-opioid, 1 µM, confirmation (AID 2554;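 active = primary screen hit whose fluorescence ratio, in both repeats, exceeds the weak agonist control mean by 3 SD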). Conditions: DAMGO EC20, Fluo-4 calcium flux, at 1 µM; hits give high values. In general terms: A change in cytosolic calcium serves as a functional read-out for many receptors and channels.

The subject of assay [6] is TRPC4 beta (transient receptor potential cation channel C4), mouse. As to the kind of experiment: potentiation of DAMGO EC20 TRPC4 response – cell-based, Fluo-4, HEK293 TRPC4beta/mu-opioid, confirmation (AID 2555;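 active = primary screen hit whose calcium fluorescence ratio, in both repeats, exceeds the weak agonist control mean by 3 SD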). The following applies: DAMGO EC20, Fluo-4 calcium flux, at 10 µM; hits give high values.
In assay [7] the target is Short transient receptor potential channel 4 (Mus musculus) (UniProt Q9QUQ5). As to the kind of experiment: blockers of DAMGO-evoked TRPC4 calcium flux – cell-based, Fluo4, HEK293 TRPC4beta/mu-opioid, confirmation (AID 2636;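 active = calcium signal cut by more than 3 SD below the full-agonist control yet still positive, in both repeats and the earlier primary screen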). The following applies: at 10 µM; hits give high values.
Short transient receptor potential channel 4 (Mus musculus), sequence (Q9QUQ5 whole entry, looked up): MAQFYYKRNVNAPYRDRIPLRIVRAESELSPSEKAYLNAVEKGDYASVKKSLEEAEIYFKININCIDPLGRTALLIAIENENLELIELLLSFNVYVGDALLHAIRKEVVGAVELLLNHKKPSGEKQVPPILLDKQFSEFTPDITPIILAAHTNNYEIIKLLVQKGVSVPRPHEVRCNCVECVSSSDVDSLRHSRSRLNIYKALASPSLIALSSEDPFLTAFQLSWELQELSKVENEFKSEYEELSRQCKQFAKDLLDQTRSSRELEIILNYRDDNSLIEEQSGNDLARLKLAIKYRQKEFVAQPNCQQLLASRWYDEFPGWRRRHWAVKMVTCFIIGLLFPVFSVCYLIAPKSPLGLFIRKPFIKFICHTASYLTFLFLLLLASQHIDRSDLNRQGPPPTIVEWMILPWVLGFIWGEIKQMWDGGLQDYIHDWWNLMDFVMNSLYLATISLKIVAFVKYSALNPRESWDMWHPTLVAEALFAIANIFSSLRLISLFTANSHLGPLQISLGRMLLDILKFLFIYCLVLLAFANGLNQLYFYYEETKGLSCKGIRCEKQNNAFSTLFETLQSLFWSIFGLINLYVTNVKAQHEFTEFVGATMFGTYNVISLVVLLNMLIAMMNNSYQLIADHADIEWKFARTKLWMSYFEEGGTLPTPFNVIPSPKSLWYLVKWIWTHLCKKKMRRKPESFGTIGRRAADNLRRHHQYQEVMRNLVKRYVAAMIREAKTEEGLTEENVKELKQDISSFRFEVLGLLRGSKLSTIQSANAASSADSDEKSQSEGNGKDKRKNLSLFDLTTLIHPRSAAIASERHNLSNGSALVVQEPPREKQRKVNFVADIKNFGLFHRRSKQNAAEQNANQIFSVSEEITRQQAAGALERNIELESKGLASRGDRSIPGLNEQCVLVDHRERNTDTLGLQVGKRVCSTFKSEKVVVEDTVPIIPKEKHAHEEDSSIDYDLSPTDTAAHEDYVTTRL
The target is the same in assay [8]. The assay is described as follows: blockers of DAMGO-evoked TRPC4 calcium flux – cell-based, second round, Fluo4, HEK293 TRPC4beta/mu-opioid, 1 µM, confirmation (AID 2637;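 active = calcium signal ratio cut to more than 3 SD under the fully stimulated control mean yet still positive, in both repeats and the primary screen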). The following applies: at 1 µM; hits give high values.
Assay [9] has the same target. The assay is described as follows: calcium entry via TRPC4 opening agents – cell-based, HEK293 TRPC4/mu-opioid, Fluo-4 calcium, dose response (AID 434937;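 active = primary screen activator hit with a dose response curve and TRPC4 channel activation at any tested dose; inactive = no activation, no dose response, or not a primary hit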).
Assay [10] has the same target. The assay is described as follows: potentiation of DAMGO-evoked TRPC4 calcium signal – cell-based, HEK293 TRPC4/mu-opioid, Fluo-4 calcium, EC20 DAMGO, dose response (AID 434941;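 active = earlier screen potentiator hit that boosts the TRPC4 ion channel at some dose, with a dose response; inactive = no potentiation, no dose response, or not a prior hit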;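 note: calcium entry triggered by an EC20 dose of DAMGO at the co-expressed mu-opioid receptor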).
Assay [11] shares this target. As to the kind of experiment: block of DAMGO-driven TRPC4 calcium entry – cell-based, HEK293 TRPC4/mu-opioid, Fluo-4 calcium, dose response (AID 434942;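 active = primary screen inhibitor hit that blocks the TRPC4 channel at some tested dose, yielding a dose curve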).
The target of assay [12] is Short transient receptor potential channel 6 (Mus musculus) (UniProt Q61143). As to the kind of experiment: TRPC6 blockade by TRPC4 inhibitor hits – cell-based, HEK293, membrane potential dye, duplicate, selectivity assay for TRPC4 inhibitor project, confirmation (AID 434948;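 active = active in primary screen and both duplicates, each dropping signal beyond three positive-control SD with fluorescence still positive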). Conditions: HEK293 TRPC6, membrane potential dye fluorescence, at 10 µM; inhibition: hits give high values, stimulated with maximal-effect acetylcholine unless noted; outcome: stimulated with maximal-effect acetylcholine unless noted.
Short transient receptor potential channel 6 (Mus musculus), sequence (Q61143 whole entry, looked up): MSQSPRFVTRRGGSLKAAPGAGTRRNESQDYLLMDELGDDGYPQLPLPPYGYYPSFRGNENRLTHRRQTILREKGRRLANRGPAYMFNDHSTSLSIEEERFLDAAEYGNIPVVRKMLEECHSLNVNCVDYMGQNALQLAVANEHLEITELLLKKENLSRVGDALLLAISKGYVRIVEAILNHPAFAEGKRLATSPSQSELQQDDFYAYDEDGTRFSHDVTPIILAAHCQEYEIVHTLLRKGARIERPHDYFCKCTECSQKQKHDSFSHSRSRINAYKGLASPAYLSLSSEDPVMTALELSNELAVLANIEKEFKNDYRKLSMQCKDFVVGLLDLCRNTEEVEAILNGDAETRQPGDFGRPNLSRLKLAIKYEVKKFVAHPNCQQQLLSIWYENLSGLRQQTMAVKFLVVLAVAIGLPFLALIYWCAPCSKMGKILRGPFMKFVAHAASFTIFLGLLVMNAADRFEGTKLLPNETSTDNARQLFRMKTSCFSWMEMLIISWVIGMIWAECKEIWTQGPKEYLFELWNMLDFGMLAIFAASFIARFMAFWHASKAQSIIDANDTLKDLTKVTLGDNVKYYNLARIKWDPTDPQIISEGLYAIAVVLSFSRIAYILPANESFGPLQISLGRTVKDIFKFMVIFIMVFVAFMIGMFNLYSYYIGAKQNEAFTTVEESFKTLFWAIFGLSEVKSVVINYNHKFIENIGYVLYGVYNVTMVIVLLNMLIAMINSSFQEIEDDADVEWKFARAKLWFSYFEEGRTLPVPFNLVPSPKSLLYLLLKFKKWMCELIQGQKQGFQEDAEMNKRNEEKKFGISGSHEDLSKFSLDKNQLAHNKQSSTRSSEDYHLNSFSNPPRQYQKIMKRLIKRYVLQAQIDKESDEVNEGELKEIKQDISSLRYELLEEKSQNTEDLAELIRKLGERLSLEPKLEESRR

Assay [13] has the same target. As to the kind of experiment: TRPC6 opening by TRPC4 activator hits – cell-based, HEK293, membrane potential dye, duplicate, selectivity assay for TRPC4 activator project, confirmation (AID 434950;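 active = membrane potential signal rise above negative control mean plus 3 SD in both duplicates, also active in the earlier TRPC4 screen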). The following applies: HEK293 TRPC6, membrane potential fluorescence, at 10 µM; activation: hits give high values; outcome: activation.
Assay [14] shares this target. The assay is described as follows: positive modulators of mouse TRPC6 channel – HEK293 cells, membrane potential dye, duplicate, selectivity assay for TRPC4 potentiator project, confirmation (AID 434952;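 active = compound raising the membrane signal above positive-control mean plus 3 SD in both repeats, and a primary screen hit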). The following applies: HEK293 TRPC6, membrane potential dye fluorescence, at 10 µM; maximal acetylcholine added after compound unless noted.
The target of assay [15] is Short transient receptor potential channel 4 (Mus musculus) (UniProt Q9QUQ5). As to the kind of experiment: calcium flux activators in TRPC4/5HT1a cells, counter-screen for TRPC4 activator project, cell-based, second counter screen, HEK293 TRPC4/5HT1a, Fluo-4 (AID 434977). The following applies: Fluo-4 calcium flux, at 10 µM; hits give high values.
Assay [16] in a line: serotonin-gated TRPC4 signal block – cell-based, second counter screen, HEK293 TRPC4/5HT1a, Fluo-4, counter-screen for TRPC4 inhibitor project, confirmation (AID 434978;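 active = primary screen active whose calcium signal fell more than 3 SD beyond the full-serotonin control mean in both duplicate plates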;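 note: serotonin given first at submaximal then at maximal dose after compound preincubation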). The following applies: Fluo-4 calcium flux, at 10 µM; inhibition: hits give high values, serotonin added to trigger calcium flux unless noted; outcome: serotonin added to trigger calcium flux unless noted.
For assay [17], the system named is TRPC4 (mouse), co-expressed with 5HT1a in HEK293. As to the kind of experiment: enhancement of serotonin-evoked TRPC4 response – cell-based, second counter screen, HEK293 TRPC4/5HT1a, Fluo-4, counter-screen for TRPC4 potentiator project, confirmation (AID 434979;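 active = signal rise over 3 SD above mean of control wells given weak agonist, in both repeats and first screen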). Conditions: Fluo-4 calcium flux, at 10 µM; outcome: serotonin added at its EC20 dose unless noted; potentiation: hits give high values, serotonin added at its EC20 dose unless noted.

Assay [18] in a line: nonspecific calcium rise without TRPC4 – cell-based, HEK293 mu-opioid receptor line, counter-screen for TRPC4 activator project, confirmation (AID 449723;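 active = hit in primary screen, with calcium signal over 5 SD above buffer well mean in both duplicates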;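 note: counter screen cells carry the mu-opioid receptor alone and lack TRPC4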). Conditions: HEK293 mu-opioid cells, Fluo-4 calcium fluorescence, at 10 µM; hits give high values.
Assay [19] can be described thus: nonspecific potentiation of DAMGO calcium response – cell-based, HEK293 mu-opioid receptor line, counter-screen for TRPC4 allosteric potentiator project, confirmation (AID 449724;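 active = calcium signal rise more than 3 SD above the low-dose agonist control mean, in both duplicate plates and the primary screen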;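 note: HEK293 cells carrying mu-opioid receptor only with no TRPC4 channel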). The following applies: HEK293 mu-opioid receptor cells, Fluo-4 calcium flux, at 10 µM; compound added before EC20 DAMGO stimulus unless noted.

Regarding `c1ccc(C2NCc3ccccc3-n3cccc32)cc1` (configuration not stated), the Tl flux remaining, % of negative control (hits give low values) in assay [1] is 52% (active). Further, in assay [2], the outcome was inactive.
Turning to `Cc1ccccc1CN1CCNCC1`, the outcome in assay [3], in [4], in assay [5], in assay [6], in assay [7] and in assay [8] was inactive. For the same compound, the result in assay [9], in assay [10], in [11], in [13], in assay [15] and in assay [18] was inactive. Also, the outcome in [12], in assay [14], in [16], in assay [17] and in [19] was “inactive [setting not given]” throughout.
Regarding `Cc1c(P(=S)(c2ccccc2)c2ccccc2)[n+]2ccccc2n1C`, the result in assay [3], in assay [4], in [5], in assay [6], in [7] and in [8] was inactive. Further, the result in assay [9], in [10], in assay [11], in [12], in assay [13] and in assay [14] was inactive. Also, the result in assay [15], in [16], in [17], in [18] and in assay [19] was inactive.
`CCc1ccc(OCCCN=C(C)c2c(O)n(C)c(=O)n(C)c2=O)cc1`: the result in assay [3], in assay [4], in assay [5], in assay [6], in assay [7] and in assay [8] was inactive. Further, the result in [9], in [10], in assay [11], in assay [13], in assay [15] and in [18] was inactive. Also, the outcome in assay [12], in [14], in assay [16] and in assay [19] was “inactive [setting not given]” each time. The potentiation in assay [17] was 13.7% [hits give high values] (active).
Turning to `FC(F)(F)c1ccc(CN2CCNCC2)cc1`, the result in assay [3], in assay [4], in assay [7], in assay [8], in assay [9] and in assay [10] was inactive. Besides, the result in [11], in assay [13], in assay [15] and in [18] was inactive. The potentiation in assay [5] was 26% (active); in [6], 22% (active); in [17] it was 25.6% [hits give high values] (active). Also, the outcome in assay [12], in [14], in [16] and in assay [19] was “inactive [setting not given]” in each case.
On to `Clc1ccc(N2CCNCC2)nn1`, for which the outcome in assay [3], in [4], in assay [6], in [7], in assay [8] and in [9] was inactive. Also, the result in [10], in assay [11], in [12], in [13], in assay [14] and in [15] was inactive. Besides, the result in assay [16], in assay [18] and in [19] was inactive. In addition, the values for the potentiation in [5] and in assay [17] were 14% (active) and 16.3% (active), respectively.
For `Fc1ccc(N2CCN(Cc3ccc4c(c3)OCO4)CC2)cc1`, the Tl flux remaining, % of negative control (hits give low values) in [1] is 36.5% (active). The result in assay [2] was inactive.
With `COC(=O)C(Cc1ccc(N(CCCl)CCCl)cc1)N=Cc1ccccc1O` (configuration not stated), the outcome in assay [3], in [4], in assay [5], in [6], in assay [7] and in assay [8] was inactive. In addition, the result in assay [9], in [10], in [11], in [12], in assay [13] and in [14] was inactive. The outcome in assay [15], in [16], in [17], in [18] and in [19] was inactive.
`CC(C)CNc1c2c(nc3ccccc13)CCC2`: the result in assay [3], in [4], in assay [5], in assay [6], in assay [7] and in assay [8] was inactive. Further, the outcome in assay [9], in [10], in assay [11], in assay [12], in [13] and in assay [14] was inactive. For the same compound, the result in assay [15], in assay [16], in [17], in [18] and in [19] was inactive.
`C#CCN1C(=O)C2(C(C#N)=C(N)OC(C)=C2C(=O)OCc2ccccc2)c2ccccc21` (configuration not stated): the outcome in [3], in [4], in assay [5], in [7], in [8] and in [9] was inactive. In addition, the result in assay [10], in assay [11], in assay [12], in assay [13], in [14] and in assay [15] was inactive. The result in [16], in assay [18] and in assay [19] was inactive. The potentiation in assay [6] was 11% (active); in [17], 28.9% (active).
In the case of `CN1CCN(c2cccc3c2C(=O)c2ccccc2C3=O)CC1`, the outcome in [3], in [4], in assay [7], in assay [8], in assay [9] and in assay [10] was inactive. The result in [11], in assay [12], in [13], in [14], in assay [15] and in assay [16] was inactive. For the same compound, the outcome in assay [17], in assay [18] and in assay [19] was inactive. In addition, the potentiation is 16% (active) in [5] and 8% (active) in assay [6].
In the case of `CNCC(O)c1cc(F)c(OCc2ccccc2)c(OCc2ccccc2)c1F` (configuration not stated), the Tl flux remaining, % of negative control (hits give low values) in assay [1] is 34.5% (active). The FluxOR signal as % of negative control (100 = no effect) in assay [2] was 74% (active).
As for `CCN1CC2C3CCC(C)(O3)C2C1` (configuration not stated), the outcome in assay [3], in [4], in [5], in [6], in assay [7] and in assay [8] was inactive. For the same compound, the outcome in [9], in [10], in assay [11], in assay [12], in assay [13] and in assay [14] was inactive. Besides, the result in [15], in [16], in assay [17], in assay [18] and in assay [19] was inactive.
Turning to `Oc1c(Br)cc(Br)cc1CN1CCN(Cc2ccccc2)CC1`, the outcome in [3], in assay [4], in [5], in assay [7], in [8] and in [9] was inactive. In addition, the result in [10], in [11], in assay [13], in assay [15] and in assay [18] was inactive. Moreover, the results for the potentiation in [6] and in assay [17] were 44% (active) and 20.2% [hits give high values] (active), respectively. In addition, the outcome in [12], in assay [14], in assay [16] and in assay [19] was “inactive [setting not given]” throughout.
As for `COc1ccc(C(=O)C2CN(C)CC2c2ccc(Cl)cc2)cc1` (configuration not stated), the result in [3], in assay [4], in assay [5], in assay [6], in assay [7] and in assay [8] was inactive. Also, the outcome in assay [9], in [10], in assay [11], in [12], in assay [13] and in [14] was inactive. For the same compound, the outcome in [15], in [16], in assay [17], in assay [18] and in assay [19] was inactive.
Consider `CN(C)CCn1cnc2ccccc21`, for which the result in assay [3], in assay [4], in assay [5], in [6], in [7] and in assay [8] was inactive. For the same compound, the outcome in assay [9], in assay [10], in assay [11], in [12], in assay [13] and in [14] was inactive. Moreover, the outcome in [15], in assay [16], in assay [18] and in [19] was inactive. Moreover, the potentiation in assay [17] is 19.9% (active).
